Source: PubChem BioAssay (EPA / NIEHS)
Where “and” joins values, the source holds several entries; their conditions need not be identical. Identical values can stand only once. Calls of active or inactive are those of the source. The calls were made as follows: active = hit-call score of the fitted dose curve at least 0.9, where 1 is the maximum; inactive = score below 0.9.

read-out: Actin alpha 1 (ACTA1), ACTA1 (gene 58); assay: BSK_MyoF_ACTA1: BioMAP Diversity Plus: MyoF Assay for Actin alpha 1 (ACTA1) Biomarker Activity (AID 2284244); details: primary human lung fibroblasts
Summary of the method: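 Human lung fibroblasts (MyoF system) dosed with test chemical for 24 h; α-SMA measured by ELISA. Gain of signal fitted relative to DMSO negative control as baseline.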

SMILES | outcome | AC50
CCOC(=O)C1=NOC(c2ccccc2)(c2ccccc2)C1 | inactive | –
CC1(C)CC(O)CC(C)(C)N1[O] | inactive | –
CCCCCCOC(=O)CCCCC(=O)OCCCCCC | inactive | –
C=CC(=O)OCC(C)OCC(C)OCC(C)OC(=O)C=C (configuration not stated) | – | 30.8 µM (active)
CC(C)CCCCCOC(=O)CS | inactive | –
CCCCCCC=O | inactive | –
CCCCCCCCC(CO)CCCCCC (configuration not stated) | inactive | –
CCCCCCCO | inactive | –
CCOC(=O)/C=C\C(=O)OCC | inactive | –
CCOC(=O)C1=NN(c2ccc(Cl)cc2Cl)C(C)(C(=O)OCC)C1 (configuration not stated) | inactive | –
Fc1ccc(Br)cc1 | inactive | –
C=CC(=O)OCCCCCCOC(=O)C=C | – | 20 µM (active)
C=CCCCCCCCCC=O | inactive | –
CC(c1cc(C(C)(C)C)cc(C(C)(C)C)c1O)c1cc(C(C)(C)C)cc(C(C)(C)C)c1O | inactive | –
CCc1cccc(C)c1N(C(=O)CS(=O)(=O)O)C(C)COC (configuration not stated) | inactive | –
CCN1CN(CC)CN(CC)C1 | inactive | –
COc1ccc(C(=O)/C(Br)=C\C(=O)O)cc1 | – | 28 µM (active) and 30.3 µM (active)
CC=C(C)C=CC=C(C)C | inactive | –
CC/C=C\C/C=C\C/C=C\CCCCCCCC(=O)OC | – | 6.98 µM (active)
CC(Cl)COP(=O)(OCC(C)Cl)OCC(C)Cl (configuration not stated) | inactive | –
O=C(O)C(F)(F)C(F)(F)C(F)(F)C(F)(F)C(=O)O | inactive | –
C[N+](C)(C)CCCNS(=O)(=O)C(F)(F)C(F)(F)C(F)(F)C(F)(F)C(F)(F)C(F)(F)C(F)(F)C(F)(F)F | – | 33.6 µM (active) and 31.3 µM (active)
